Compound activity deposited in PubChem by National Center for Advancing Translational Sciences (NCATS).
Most compounds without a hit are left out; they make up all but 7.9% or so of the library.
HCV inh = HCV inhibition | Potency, µM (titrated, usually from 41.8 µM), without a hit: top-dose activity change, negative = inhibition, usual class: inhibitors | hit rate 3.4% among 340,000 | Huh7.5.1 HCVcc-Cre infection, luciferase reporter, 44 h; active means well fitted inhibition curve with a large enough effect; inconclusive means small, poorly fitted or top-dose-only effect, or another doubt; inactive means no such curve, though single readings can be large or run the other way; further: potency means the concentration at half of the fitted maximal effect
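HCVcc-Cre virus at an moi near 0.5 was added right after compound to cells cultured 4 h from seeding (1,000 cells/well). Luciferase activity was determined 44 h later, 15 min after substrate addition at RT.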
HCMV antiviral = blocks human cytomegalovirus replication. HFF cells, HCMV-luciferase reporter, 72 h; hits give low values. activity change, negative = inhibition, % at 57.5 µM. hit rate 4.5% among 410,000. AID 1259415; in the data active means activity change below about -60%; inconclusive means no clear call, values can overlap the other calls; inactive means above about -39%
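After 16 h attachment at 37C, HFF cells received test compound and HCMV-luciferase (1 PFU/cell); reporter luminescence read 72 h later, data normalized against buffer-only and known inhibitor Salinomycin.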
FMDV antiviral = antivirals against foot and mouth disease virus; FMDV antiviral cell-based qHTS; Potency, µM (top dose mostly 57.9 µM), without a hit: top-dose activity change, negative = inhibition, most hits filed as inhibitors; hit rate 1.2% among 410,000; calls by dose curve; tested in HEK293T cells; further: read-out not given here; potency means the concentration at half of the fitted maximal effect; nearly all actives have a fitted effect of over 45% in size
Lassa entry inh = blocks Lassa virus binding to or entry into cells | hit rate 1.2% among 300,000 | Lassa virus pseudotype entry inhibition, cell reporter | Potency, µM (titrated, usually from 37.9 µM), for inactives: top-dose activity change, negative = inhibition, most hits filed as inhibitors; calls by dose curve; tested in HEK293 cells; further: potency means the concentration at half of the fitted maximal effect; nearly all actives have a fitted effect of over 50% in size
MARV entry inh = blocks Marburg virus binding to or entry into cells. hit rate 1.8% among 300,000. Potency, µM (titrated, usually from 37.8 µM), inactives show at the highest dose activity change, negative = inhibition, usual class: inhibitors. AID 540276. Marburg virus pseudotyped entry inhibition, cell reporter; calls by dose curve; tested in HEK293 cells; further: potency means the concentration at half of the fitted maximal effect
Starred values were filed as active, the others as inactive; ? = inconclusive; · = not tested or not shown; + = active, no number; [ ] = dose if it differs, or a comment. On the % scale 0 is the no-effect control and ±100 the full control effect.

SMILES	HCV inh	HCMV antiviral	FMDV antiviral	Lassa entry inh	MARV entry inh
O=C(O)c1ccc(N=Nc2c(O)[nH]c3ccccc23)cc1	0%	15	?	5µM*	1.8µM*
CCc1cc2c(cc3c(=O)n(CC(=O)N4CCN(c5ccccn5)CC4)nc(CC)n32)s1	7.9µM*	-6	·	-9%	?
CCOC(=O)c1ccc(N2C(=O)c3n[nH]c(-c4ccco4)c3C2c2ccccc2OC)cc1 (stereo unspecified)	·	-101*	22µM*	?	?
O=C(CSc1nnc(COc2ccc(Cl)cc2)o1)N1CCCCC1	1%	-29	-20%	·	-3%[46.1 µM]
COc1cc(OC)c2c(-c3cccc(-c4ccc(O)cc4)c3)cc(=O)oc2c1	?	-14	?	·	·
O=C(COC(=O)C12CC3CC(CC(O)(C3)C1)C2)Nc1cccc(Br)c1	3%	-102*	23%	12%	3%
N#Cc1ccc(-c2ccco2)nc1SCC(=O)c1ccc(Cl)cc1	4.5µM*	-34	-18%	?	?
O=C1CC(/C=C/c2ccc(Cl)cc2)=Nc2ccccc2N1	?	-91*	5%	·	·
O=C1CCC[C@H]2[C@@H](Cc3ccccc3)[C@@H](NS(=O)(=O)Cc3ccccc3)CC[C@]23CCCN13	·	-17	·	·	·
CC(=O)c1cc2c(s1)-c1cc(F)ccc1OC2	-18%	16	0%	-23%	?
CCOC(=O)C1CCN(C(=O)c2ccccc2NS(=O)(=O)c2ccc(F)cc2)CC1	1%	-8	0%	-3%	?
Cc1ccccc1NC(=O)c1ccc(-c2ccc(Cl)cc2Cl)o1	13µM*	-11	6%	8%	-10%[46.1 µM]
COc1ccc(-c2cc(C3CCN(c4cc(Cl)nc(N)n4)CC3)[nH]n2)cc1	?	-60*	22µM*	?	9.2µM*
CCOc1cc(/C=N/NC(=O)c2cc(-c3cccc(OC)c3)nc3ccccc23)ccc1O	-21%	-34	?	?	?
O=C1c2ccc3c4c(ccc(c24)C(=O)N1NC(=O)C(F)(F)F)CC3	7%	-18	·	14%	4%
COc1cccc(CN(C)C(=O)c2ccc(NS(=O)(=O)c3ccc4[nH]c(=O)[nH]c4c3)cc2)c1OC	·	3	-9%	0%	9%
O=C(CNC(=O)c1ccc(F)cc1)OCc1cc(=O)n2nc(C3CC3)sc2n1	·	9	-5%	13%[46.1 µM]	·
OC(COc1ccccc1)CN1CCC(Cc2ccccc2)CC1 (stereo unspecified)	-5%	72	-8%	?	?
CCC(=O)N1CCN(c2ccc(Cl)cc2NC(=O)c2ccc3c(c2)OCCO3)CC1	-10%	-61*	-27%	13%	-4%
O=C(NC1CCCC1)c1cc(COc2ccc3ncccc3c2)on1	3.5µM*	·	?	·	·
O=C(COc1ccc(F)cc1)NNC(=O)Cn1ccc(C(F)(F)F)n1	2%	69	2%	2%	?
N#Cc1c(SCc2c(Cl)cccc2Cl)nc(N)[nH]c1=S	-10%	-7	3%	·	·
Cc1cccn2c(=O)c(/C=C(\C#N)C(=O)NC3CCS(=O)(=O)C3)c(Oc3ccccc3Cl)nc12 (stereo unspecified)	-15%	59	20µM*	-11%[46.1 µM]	?
CCN(CC)CC(=O)Nc1sc2c(c1C(=O)c1ccccc1OC)CCC2	?	-13	0%	11µM*	?
O=C(CSc1nc(-c2ccccc2)cc(C(F)(F)F)n1)c1cccc([N+](=O)[O-])c1	?	-27	?	8%	-1%
SMILES	HCV inh	HCMV antiviral	FMDV antiviral	Lassa entry inh	MARV entry inh
Cc1cc2c3c([nH]c2cc1S(=O)(=O)NCc1ccc(CN2CCCCCC2)o1)CCCC3=O	-14%	-14	-2%	·	·
O=C(c1cccc(Cn2cccn2)c1)N1CCC(n2c(C3CCCO3)nc3cc(C(F)(F)F)ccc32)CC1 (stereo unspecified)	·	·	-7%	·	·
CCCC(=O)NC1=C(Cl)C(=O)c2ccccc2C1=O	3.2µM*	?	?	?	?
CC(=O)OCCNc1cc(Sc2nc3ccccc3[nH]2)c2nonc2c1[N+](=O)[O-]	?	27	35µM*	0%	24%
CN1/C(=C\C(=O)C[n+]2ccc(C(=O)c3ccccc3)cc2)C(C)(C)c2ccccc21	?	-95*	-32%	·	·
COc1ccc(-c2cn(Cc3cccc(OC)c3)nn2)cc1	?	35	63%	·	·
Cc1nc2ccccn2c1-c1csc(Nc2cccc(C(=O)O)c2)n1	13%	?	-19%	6%[46.1 µM]	-2%[46.1 µM]
CCC(C)Sc1ccc([C@@H]2[C@@H]3C(=O)N(CC)C(=O)[C@@H]3[C@]3(C(=O)OC)CCCCN23)cc1OC (stereo partly specified)	11µM*	14	-24%	·	·
COc1cc(/C=N/NC(=O)COc2ccc(Cl)cc2)ccc1OS(=O)(=O)c1ccc(C)cc1	11µM*	7	-25%	?	?
CN(CC(O)COc1ccc(OCC(O)CN(C)C2CCCCC2)cc1)C1CCCCC1 (stereo unspecified)	16µM*	?	-1%	?	10µM*
COc1cc(Cl)c(CN2CCCC(CO)(Cc3ccccc3F)C2)cc1OC (stereo unspecified)	-16%	-7	-19%	?	2.8µM*
COc1ccccc1N1CCN(C(=O)C2CCN(S(=O)(=O)c3cn(C)cn3)CC2)CC1	·	-20	-14%	12%[46.1 µM]	·
Cc1cc(C(=O)N/N=C/c2ccc(C)o2)c2ccccc2n1	-5%	-63*	-6%	?	?
COc1ccc(-c2nc3n(n2)C(c2ccc(OC)c(OC)c2)C(C(=O)Nc2cccnc2)=C(C)N3)cc1 (stereo unspecified)	·	?	-13%	-14%[46.1 µM]	·
O=C1C2=C(Nc3ccccc3SC2c2ccc(Cl)c(Cl)c2)c2ccccc21 (stereo unspecified)	·	-100*	1%	?	-13%[46.1 µM]
Nc1cc2c(cc1[N+](=O)[O-])-c1ccccc1C2=NO	?	-68*	10%	?	?
Cc1ccc(-c2noc(CN(C3CCCCC3)S(=O)(=O)c3ccc(F)cc3)n2)cc1	·	?	-12%	-4%[46.1 µM]	?
CCOC(=O)c1cc(-c2ccccc2)n(-c2cccc(C(=O)Nc3cccc(F)c3)c2)c1C	·	+	-14%	-22%[46.1 µM]	·
COc1ccccc1C1CN(CCNC(=O)c2ccc3c(c2)OCCO3)Cc2ccccc2O1 (stereo unspecified)	·	·	-5%	·	·
O=C(Nc1cccc(S(=O)(=O)N2CCCCC2)c1)c1ccccc1NS(=O)(=O)c1ccc(F)cc1	?	-98*	?	-25%	?
Cc1nc2ccccc2c2oc(C(=O)Nc3ccc(C(C)C)cc3)cc12	?	-68*	?	·	·
CCc1ccc(NC(=O)c2ccc(F)c(S(=O)(=O)NCC3COc4ccccc4O3)c2)cc1 (stereo unspecified)	?	-91*	-27%	16µM*	12µM*
CCn1nc(-c2ccccc2)c(-c2ccccc2)c(C(=O)Nc2ccccc2C#N)c1=O	·	7	-1%	-2%[46.1 µM]	-24%[46.1 µM]
Oc1ccc(/C=N/Nc2nc(N3CCCCCC3)nc(N3CCCCCC3)n2)c(O)c1	?	-89*	?	?	?
